# High-throughput results as filed in PubChem.
# A selection: hits, their analogues and other compounds. The true share with any hit is near 8%.
# HCMV antiviral – inhibitors of human cytomegalovirus. 4.5% of 410,000 active. activity change, negative = inhibition, % at 57.5 µM. HFF cells, HCMV-luciferase reporter, 72 h; hits give low values. AID 1259415; in the data active means activity change below about -60%; inconclusive means no clear call, values can overlap the other calls; inactive means above about -39%; further: on the % scale 0 is the no-effect control and ±100 the full control effect
#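 HFF cells seeded 16 h at 37C, treated with compounds, infected with luciferase-reporter HCMV at MOI 1 PFU/cell; luciferase read at 72 h post infection, normalized to buffer-only and Salinomycin controls.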
# HCV inh – inhibitors of hepatitis C virus infection; 3.4% of 340,000 active; Potency, µM (titrated, usually from 41.8 µM), for inactives: at the highest dose activity change, negative = inhibition, usual class: inhibitors; Huh7.5.1 HCVcc-Cre infection, luciferase reporter, 44 h; active means well fitted inhibition curve with a large enough effect; inconclusive means small, poorly fitted or top-dose-only effect, or another doubt; inactive means no such curve, though single readings can be large or run the other way; further: potency means the concentration at half of the fitted maximal effect; on the % scale 0 is the no-effect control and ±100 the full control effect
#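 Luciferase read-out (15 sec integration) after a 15 min room-temperature substrate step quantifies HCVcc-Cre infection. Cells, 1,000 per well, had compound added 4 h post-plating, then virus at ~0.5 moi, and were cultured 44 h.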
# FMDV inh – antivirals against foot and mouth disease virus; AID 1159524; FMDV antiviral cell-based qHTS; 1.2% of 410,000 active; Potency, µM (doses to about 57.9 µM), without a hit: at the top dose activity change, negative = inhibition, most hits filed as inhibitors; calls by dose curve; tested in HEK293T cells; further: read-out not given here; potency means the concentration at half of the fitted maximal effect; on the % scale 0 is the no-effect control and ±100 the full control effect; nearly all actives have a fitted effect of over 45% in size
# Marburg entry inh – inhibitors of Marburg virus binding or cell entry; Marburg virus pseudotyped entry inhibition, cell reporter; 1.8% of 300,000 active; Potency, µM (doses to about 37.8 µM), inactives show at the top dose activity change, negative = inhibition, hits mostly inhibitors; calls by dose curve; tested in HEK293 cells; further: potency means the concentration at half of the fitted maximal effect; on the % scale 0 is the no-effect control and ±100 the full control effect
# SARS PLpro yeast-1 – inhibitors of SARS-CoV papain-like protease in yeast; S. cerevisiae expressing SARS-CoV PLpro, growth rescue; Potency, µM (titrated, usually from 32.9 µM), for the others: top-dose activity, positive = growth rescue, usual class: activators; 0.19% of 330,000 active; calls by dose curve; further: potency means the concentration at half of the fitted maximal effect; 0% is about no effect; nearly all actives have a fitted effect of over 55% in size
# LASV entry inh – inhibitors of Lassa virus binding or cell entry; Potency, µM (doses to about 37.9 µM), inactives show at the highest dose activity change, negative = inhibition, hits mostly inhibitors; Lassa virus pseudotype entry inhibition, cell reporter; 1.2% of 300,000 active; calls by dose curve; tested in HEK293 cells; further: potency means the concentration at half of the fitted maximal effect; on the % scale 0 is the no-effect control and ±100 the full control effect; nearly all actives have a fitted effect of over 50% in size
# SARS PLpro yeast-2 – Validates SARS-CoV PLpro inhibitor hits in yeast. calls only. yeast expressing SARS-CoV PLpro, growth phenotype rescue. AID 652038. shares compounds with SARS PLpro yeast-1. 19% of 1,000 active; call rule not given here
# Numbers without * were called inactive; i = inactive; u = inconclusive; x = no result shown; + = active, no number; [ ] = dose if it differs, or a comment.
SMILES,HCMV antiviral,HCV inh,FMDV inh,Marburg entry inh,SARS PLpro yeast-1,LASV entry inh,SARS PLpro yeast-2
Nc1nonc1N/N=C/c1c(O)ccc2ccccc12,-1,-7%,0%,u,-2%,-18%[46.1 µM],x
COc1ccc(Cn2c(O)c(/C=N/NC(=O)c3ccccc3O)c(=O)[nH]c2=O)cc1,u,8%,0%,2%[46.1 µM],10µM*,-2%,i
CC(C)Nc1nc(NC(C)C)nc(OCCOC(=O)c2ccccc2)n1,-2,u,13%,-7%,u,-18%,i
CCOc1ccc(OCCC(=O)N(CCCOC)c2c(N)n(Cc3ccccc3)c(=O)[nH]c2=O)cc1,-23,u,0%,12%[46.1 µM],u,-22%,i
Cc1cccc(-n2ncc3c(N4CCCC4)ncnc32)c1,-2,u,x,u,-38%,u,x
NC(=S)N/N=C/C=C/c1ccccc1,-33,-12%,16%,-3%,1.6µM*,14%,+
O=C(Nc1cccc(Br)c1)Oc1cccc2cccnc12,-35,x,-15%,x,x,x,x
COc1ccc(/C=N/NC(N)=S)cc1OC(=O)c1ccccc1,8,3%,-6%,u,11µM*,0%,i
CCCCCC(=O)N1CCN(S(=O)(=O)c2ccc3c(c2)OCCO3)CC1,6,22%,-10%,u,4%,-17%,x
O=C(NCc1ccco1)c1ccc(Cl)c(S(=O)(=O)N2CCc3ccccc32)c1,-82*,u,u,u,u,u,i
Cc1ccc(NC(=O)Cn2c(=O)nc(-c3ccccc3F)c3cc(Cl)ccc32)c(Br)c1,u,x,-22%,-28%[46.1 µM],x,u,x
CCN(C(=O)C1=COCCO1)c1nc2c(C)cccc2s1,-40,-11%[8.37 µM],7%,u,-13%,u,x
CCCCN1CNC(=S)N(Cc2ccccc2)C1,4,37%,-17%,28%,u,-13%,i
CC(C)NC(=O)CC1(C)N=C(c2cccc3ccccc23)N(C)O1 (centres undefined),-12,x,x,x,x,x,x
COc1ccc(Cn2c(O)c(/C=N/NC(=O)c3ccccc3)c(=O)[nH]c2=O)cc1,-9,-14%,-17%,x,10µM*,x,i
C=CCNC(=S)N1CCC(C(=O)c2ccc(F)cc2)CC1,-11,-8%,-22%,u,-1%,3%,x
CNCCCN1c2ccccc2CCc2ccccc21,-17,u,-7%,1.3µM*,18µM*,-12%,i
CC(OC(=O)c1cccc(-n2cnnn2)c1)C(=O)c1ccccc1 (centres undefined),19,-4%,-12%,21%[46.1 µM],u,3%,i
Nc1nonc1C(=O)N/N=C/c1cc(Br)ccc1O,-8,11µM*,44%,u,u,u,+
O=C(NCC1(N2CCOCC2)CCCC1)c1cnn(-c2nccc(-c3cccs3)n2)c1C1CC1,x,x,-4%,x,x,x,x
COc1c2c(cc3c1C(CC(=O)c1c(O)c(OC)c4occc4c1OC)[N+](C)(C)CC3)OCO2 (centres undefined),x,x,-16%,x,x,x,x
Cc1ccccc1C(=O)N1c2ncnn2C2(CCCCC2)[C@@H]2CCCC[C@@H]21,-12,x,u,1%[46.1 µM],x,-10%[46.1 µM],x
Cc1cccc(-n2ncc3c(N4CCN(CCO)CC4)ncnc32)c1,87,x,42%,x,x,12%[46.1 µM],x
O=Cc1cccn1-c1ccc2ccccc2c1,u,0%,47%,x,-1%,x,x
O=C(CSc1ncnc2ccccc12)c1cccs1,1,3%,-39%,u,-3%,u,x
SMILES,HCMV antiviral,HCV inh,FMDV inh,Marburg entry inh,SARS PLpro yeast-1,LASV entry inh,SARS PLpro yeast-2
Cc1ccc(S(=O)(=O)NCCC(=O)NCc2ccc3c(c2)OCO3)cc1C,6,8%,5%,3%[46.1 µM],16µM*,-6%,i
CN(C(=O)COC(=O)Cc1ccc(Cl)cc1)C1CCCCC1,29,17%,25%,-16%,u,4%,i
CCc1ccc(C2c3c(-c4cc(C)ccc4O)n[nH]c3C(=O)N2CCO)cc1 (centres undefined),11,x,-26%,u,x,u,x
Nc1cc(Cl)nc(N/N=C/c2c(O)ccc3ccccc23)n1,-71*,u,-9%,u,2.5µM*,u,i
COc1ccc(C2Nc3ccccc3C(=O)N2O)cc1CN1CCOCC1 (centres undefined),46,3%,0%,-17%,22µM*,-30%,i
COc1cccc(Nc2nccc3[nH]c(-c4cccc(C(C)C)c4)nc23)c1,-14,x,x,x,x,x,x
Cc1ccc(CNC(=O)/C=C/c2ccc(Br)o2)cc1,-34,-23%,9%,10%,x,u,i
CCOC(=O)C1CCCN(S(=O)(=O)c2ccc3c(c2)CCN3C(=O)CC)C1 (centres undefined),-2,x,u,3%[46.1 µM],x,0%[46.1 µM],x
COc1ccccc1-c1nc(-c2ccccc2)nc(N2CCN(C)CC2)c1C#N,-30,u,u,u,-1%,2%,x
COc1ccc(-c2cc(C3CCN(CC(O)C(F)(F)F)CC3)[nH]n2)cc1 (centres undefined),-18,-13%,-1%,x,1%,x,x
CCCCN1CC(=O)N2[C@H]3c4ccc(OC)cc4OC[C@@H]3[C@H](c3ccccc3)[C@]2(C)C1=O,18,u,-19%,x,u,x,i
CC(Oc1ccccc1)C(=O)Nc1ccc(C(N)=O)cc1 (centres undefined),8,-13%,23%,8%,1%,29%,x
Cc1ccc(NC(=S)/N=C(\N)Nc2nc(C)c3ccccc3n2)cc1C,-35,11µM*,-25%,u,10µM*,-24%,+
Cc1cc(-c2n[nH]c(=S)n2CC(C)C)cs1,u,-3%,-22%,1%,u,u,+
COc1ccccc1NS(=O)(=O)c1cc(NC(=O)c2ccco2)ccc1N1CCOCC1,37,-28%,31%,-5%[46.1 µM],0%,4%,x
CCn1c(SCC(=O)NC2CCCCC2)nnc1-c1ccccn1,-4,2%,-11%,x,3.5µM*,x,i
Cc1c(C)c2c(C)[nH]nc2oc1=O,11,22%,-2%,-3%,u,28%,i
O=C(N/N=C/c1c(O)n(Cc2ccccc2)c(=O)[nH]c1=O)c1ccccc1O,-33,6%,7%,u,10µM*,u,i
Cc1ccccc1NC(=O)C1(C)Cc2ccccc2C(=O)O1 (centres undefined),-31,-3%,-20%,u,u,-2%,u
